# Y pestis TopoI: blocks Yersinia pestis topoisomerase I activity | Y. pestis Topo-I cleavage product accumulation, plate reader | activity, % at 10 µM | 360,000 compounds, 0.064% hits | AID 504884; in the data active = activity above about 50%, passing the limit was not always enough
# Vc quorum ag-1: quorum light induction in luxS cqsA deficient V. cholerae | 350,000 compounds, 0.16% hits | AID 588436 | activation, % at 18.7 µM | V. cholerae BH1578 lux reporter, luminescence, 6 h; in the data active = activation mostly above about 9.7%, no sharp cut-off
# CCHFV vOTU inh: CCHFV vOTU protease inhibition; Pep-AMC fluorescence; 370,000 compounds, 0.55% hits; AID 651958; inhibition, % at 11.5 µM; in the data active = inhibition above about 30%; also: 0% = vehicle wells with enzyme and 100% = no enzyme wells
# PrPC TRFRET: reduces human prion protein on the cell surface. inhibition, % at 13.8 µM. AID 720596. P04156. 370,000 compounds, 0.43% hits. cell surface PrPC, TR-FRET read-out; in the data active = inhibition above about 24%; also: 0% = median of the test wells and 100% = reference compound wells
# Vc quorum ag-2: quorum light induction in BH1578 reporter strain; shares compounds with Vc quorum ag-1; V. cholerae BH1578 lux reporter, luminescence, 6 h; activation, % at 50 µM; 620 tested, under 10 active; AID 602243; call rule not given here
# The depositor's hits bear a star; i = inactive; x = not tested or not shown; + = active, no number. Most compounds without a hit are left out; they make up all but 1.1% or so of the library.
SMILES,Y pestis TopoI,Vc quorum ag-1,CCHFV vOTU inh,PrPC TRFRET,Vc quorum ag-2
O=c1c2cc(Br)ccc2nc(-c2cccc(C(F)(F)F)c2)n1O,2.5,17.9*,5.3,-0.8,0.6
COC(=O)[C@H]1C[C@H](C(=O)O)[C@@H](C)C1(C)C,9.4,25.1,21.2,-4.6,0.1
CCn1cc(C(=O)NC2CCCCC2C)c(=O)c2ccc(C)nc21 (stereo not drawn),-5.5,30.0*,13.0,3.1,0.0
CC(NC(=O)CN1CCN(c2ccccc2F)CC1)c1ccccc1 (stereo not drawn),-1.1,27.3,0.4,-6.0,0.9
CCOC(=O)C1CCCc2c1[nH]c1c(C(=O)O)cccc21 (stereo not drawn),9.0,12.5,-6.8,-1.2,0.6
Cc1ccccc1OCC(=O)OCC(=O)N1CCCc2ccccc21,22.8,14.3,0.5,0.7,0.3
O=C(CSc1nc(Cc2ccccc2)nc2ccccc12)Nc1nc2c(s1)CCCC2,19.7,i,-12.0,4.1,x
O=C(CN(Cc1ccco1)C(=O)c1ccc(Cl)cc1)Nc1ccc(Cl)c(Cl)c1,1.7,-0.1,-0.4,-2.8,x
Cc1nn(CC(=O)N2CCN(C(=O)c3ccco3)CC2)c(C)c1[N+](=O)[O-],7.5,i,-14.3,7.5,x
c1nc(NCCN2CCOCC2)c2c3c(sc2n1)CCCCC3,-0.3,7.1,-4.8,-3.9,x
CC(C)c1ccc(CNn2cnnc2)cc1,5.8,-0.3,-1.7,5.3,x
COC(=O)c1nnn(-c2nonc2N)c1CSc1nc2ccccc2s1,14.1,25.0*,-1.8,-3.6,0.1
CC(=O)N1CCC(=O)N(C(C)C)c2ccccc21,-7.4,25.0*,-5.8,-6.1,0.3
CCOC(=O)C1CCN(C(=O)COc2ccc(N(C)S(=O)(=O)c3ccc(OCC)cc3)cc2)CC1,23.4,0.2,12.4,-10.4,x
O=C(Nc1c(F)c(F)c(F)c(F)c1F)C1CCCCC1,3.7,25.2,10.7,8.0,1.6
CCSc1nnc(NC(=O)c2ccc3ccccc3n2)s1,2.2,25.0,-2.0,-8.8,0.0
COc1ccc(-c2nnn(CC(=O)c3ccc4c(c3)OCCO4)n2)cc1OC,5.8,5.6*,1.9,-15.2,0.2
CCc1ccccc1NC(=O)c1cc(=O)c2ccccc2o1,-2.5,-0.8,-6.0,-0.9,x
COc1ccc(C(CNC(=O)Cc2ccccc2Cl)N2CCCCC2)cc1 (stereo not drawn),13.5,i,-12.5,-8.8,x
O=C(Cn1cnc2ccccc2c1=O)Nc1nnc(C2CC2)s1,3.3,-3.8,-9.4,0.0,x
CC1CCCN(C(=O)c2ccc3c(=O)n(Cc4ccc5c(c4)OCO5)c(=S)[nH]c3c2)C1 (stereo not drawn),-3.8,1.8,-3.6,-3.1,4.0
O=C(NNc1ccccn1)C(c1ccccc1)c1ccccc1,1.2,-0.3,2.7,-5.4,x
O=C(OC1CCCCC1)c1cc2ccccc2oc1=O,8.1,i,-8.2,10.1,x
COc1ccc(Cl)cc1NC(=O)CN1CCc2ccccc2C1,9.3,106.7*,14.6,7.6,277.5
COc1ccc(-c2cc(C(=O)NCC3CCCO3)c3ccccc3n2)cc1 (stereo not drawn),3.7,i,-34.6,-1.2,x
SMILES,Y pestis TopoI,Vc quorum ag-1,CCHFV vOTU inh,PrPC TRFRET,Vc quorum ag-2
COC(=O)c1cc(S(=O)(=O)N2CCN(C(C)=O)CC2)cn1C,x,x,5.8,7.5,x
Cc1nccc2c1[nH]c1ccccc12,2.2,-0.6,-185.6,5.7,x
Cc1cc(OCc2cc3c(cc2Cl)OCO3)c2c(C)cc(=O)oc2c1,1.8,i,8.9,-0.3,x
Cc1cc(C)cc(NC(=S)N(Cc2ccc(Br)cc2)Cc2ccc(C(=O)O)cc2)c1,22.7,-0.1,8.4,2.5,x
CC(C)CN(C(=O)COC(=O)c1cc2c(s1)CCC2)C1CCS(=O)(=O)C1 (stereo not drawn),12.6,-1.9,-16.8,11.6,x
CN(C)S(=O)(=O)c1cccc(NC(=O)CSc2nc3ccccc3[nH]2)c1,8.4,-0.1,14.9,-0.9,x
COc1ccc(CNC(=O)c2ccc(Cl)c(S(=O)(=O)N3CCOCC3)c2)cc1OC,0.1,57.1*,x,x,0.0
CCOC(=O)Cc1csc(NC(=O)COC(=O)/C=C/c2ccc(OC)cc2)n1,-5.8,-0.5,7.6,-1.8,x
O=C(Nc1ccc(N2CCOCC2)cc1)c1cc2c(s1)CCCC2,-0.6,-0.3,-1.1,23.8,x
CCCCn1nnnc1NCc1ccc(N(CC)CC)cc1,-9.0,366.4*,15.5,2.3,i
O=C(c1ccc(NC2=NC3CS(=O)(=O)CC3S2)cc1)N1CCN(c2ccccc2F)CC1 (stereo not drawn),0.3,-0.2,-3.9,2.8,x
O=C(c1ccco1)N(CCC(c1ccccc1)c1ccco1)Cc1ccc(F)cc1 (stereo not drawn),-2.3,-0.4,x,x,x
O=S(=O)(Nc1cccc(S(=O)(=O)N2CCCCC2)c1)c1ccccc1F,-0.9,26.1*,7.7,2.3,0.2
Cc1ccc(SCC(=O)N(Cc2nc(-c3ccccc3)no2)C(C)C)cc1,0.0,25.0*,10.5,11.1,x
CCOC(=O)c1ccccc1NS(=O)(=O)c1ccc(OCC)cc1,26.2,-0.3,-12.6,11.6,x
Cc1ccccc1C(=O)Nc1cccc(N)c1,3.8,48.1*,1.6,-3.5,3.0
Cc1cccc(C(=O)N2c3ccccc3C(=O)OC2c2ccc3c(c2)OCO3)c1 (stereo not drawn),28.8,32.1*,-0.8,5.6,3.9
Cc1cccc(NC(=O)CSc2nc(=O)n(CCN3CCOCC3)c3c2CCCC3)c1C,5.5,1.8,15.6,4.2,0.2
O=C(O)c1cc(CN2CCOCC2)oc1-c1ccccc1,1.4,16.7*,0.7,2.9,0.8
Cc1ccc(C(=O)OCC(=O)NC2CCCC2)cc1C,-0.2,+,-18.0,-8.1,i
COC(=O)c1ccccc1NC(=O)Nc1cccnc1,0.9,-0.1,-5.1,-0.3,x
COc1ccc(C)cc1NC(=O)C/C(C)=N/NC(=O)Cc1cccc2ccccc12,4.8,-0.3,-5.8,21.5,x
Cc1ccc2c(c1)C1(C)C(C(C)(C)N2C=O)C1(Cl)Cl (stereo not drawn),1.6,-0.6,-9.8,12.4,x
COc1cccc(CC(=O)OCC(=O)NNC(=O)c2ccc([N+](=O)[O-])cc2)c1,-2.7,i,17.4,-28.3,x
COc1ccc(C(=O)N2CCC(C(=O)c3ccc(F)cc3)CC2)cc1,2.8,16.7*,9.6,-7.4,1.0
SMILES,Y pestis TopoI,Vc quorum ag-1,CCHFV vOTU inh,PrPC TRFRET,Vc quorum ag-2
COc1ccc(-n2c(COc3ccccc3)nnc2SCc2ccc(C#N)cc2)cc1,6.2,12.5,6.1,4.6,0.0
COc1cc(C2/C(=C(\O)c3ccc4c(c3)OCCO4)C(=O)C(=O)N2Cc2ccco2)ccc1O (stereo not drawn),1.5,-3.9,17.3,-7.0,x
CN(CC(=O)Nc1c(Cl)cccc1Cl)C(=O)c1n[nH]c2ccccc12,-3.3,19.3,-7.0,-2.0,0.1
Cc1ccc(Oc2ccc(S(=O)(=O)N3CCOCC3)cc2C(N)=O)c(-n2nc3ccccc3n2)c1,31.1,25.0*,-3.2,-4.5,0.9
CCc1ccc2c(c1)c1nnc(NN)nc1n2CC,-0.6,135.0*,-12.0,-15.8,106.5
Cc1ccc(OCCNS(=O)(=O)c2ccc(Cl)cc2)cc1,22.7,-1.4,10.8,-5.8,x
O=C(Cc1ccc(NC(=O)C2CCCN(C(=O)C3CCCC3)C2)cc1)Nc1cccc(C(=O)N2CCCCC2)c1 (stereo not drawn),25.0,-2.0,-5.4,1.8,x
NC(=O)C1CCN(C2=C(NS(=O)(=O)c3ccccc3)C(=O)c3ccccc3C2=O)CC1,-1.0,i,6.5,-46.0,x
